# The panel holds about 83,000 compounds, 20% with a hit somewhere; the sample as a whole holds those more often.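 Negative percent growth values reflect cell death: -40 means 40% of the cells present at the start died, and -100 means all died.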 The source made the active and inactive calls. How the source made its calls: active means growth percent below 10; inactive means the rest.
# System: HL-60(TB) leukemia
# Assay: NCI-60 one-dose screen, 48 h (100 = growth as untreated, 0 = no growth, -100 = all killed)
# Settings: 10 µM unless noted
row,SMILES,growth
1,CC1=NC2=NN3C(=NN2C(c2ccccc2)=C1)N=NC(c1ccc(Br)cc1)=C3c1ccc(Br)cc1,115% (inactive)
2,CNC(=O)c1cc(N2CCc3cc(NC(=O)Nc4ccc(Cl)c(Cl)c4)ccc32)ccn1,124% (inactive)
3,Cc1ccc(NC(=O)N[C@@H](Cc2cc(F)cc(F)c2)C(=O)NC2C(=O)N3C[C@H](O)C[C@H]3C(=O)N3CCCC[C@H]3C(=O)N[C@@H](CO)C(=O)N3C[C@H](C)C[C@H]3C(=O)O[C@H]2C)c(F)c1 (stereo not given in full),16.2% (inactive)
4,O=C(N/N=C/c1ccc([N+](=O)[O-])s1)c1[nH]c2ccc(Br)cc2c1-c1ccccc1,-28.9% (active)
5,C#C[C@]1(O)CC[C@H]2[C@@H]3CC=C4c5sc(-c6ccc(C)cc6)nc5CC[C@]4(C)[C@H]3CC[C@@]21C,-2.49% (active)
6,COc1cc(/C=C/C(=O)c2ccc(NC(=O)CSc3nnc(-c4ccc5nc(-c6ccccc6)[nH]c5c4)o3)cc2)cc(OC)c1OC,69% (inactive)
7,N#Cc1c(-c2ccc(Cl)cc2)nc(SCc2ccc(F)cc2)nc1N1CCNCC1,-34.8% (active)
8,Cn1ccnc1C(=O)/C=C/c1ccc(CNC(=O)c2ccc(F)cc2)cc1,-4.42% (active)
9,NC(N)=Nc1ccc(Oc2cccc(Oc3ccc(Cl)c(C(F)(F)F)c3)c2)cn1,-69% (active)
10,Cc1ccc(S(=O)(=O)NCCCNc2nc(Nc3ccc(N4CCN(C)CC4)cc3)nc3ccsc23)cc1,-50.9% (active)
11,O=C(/C=C/c1ccc(F)cc1)c1ccc(O)cc1,81.9% (inactive)
12,COc1ccccc1N1CCN(C2=CC(=O)C(C)=C(C)C2=O)CC1,113% (inactive)
13,CCCCCc1ccc(S(=O)(=O)Nc2cccc(-c3csc(NC(=O)CN4CCN(C)CC4)n3)c2)cc1,35.8% (inactive)
14,Cc1nc(-c2cc3ccccc3c(N3CCN(C)CC3)n2)cs1,97.2% (inactive)
15,COc1ccc(S(=O)(=O)NCCCNc2nccc(-c3[nH]c(-c4ccccc4)nc3-c3ccc(Cl)c(O)c3)n2)cc1,43.2% (inactive)
16,CCc1cc2c(cc1Cl)nc1c(=O)[nH]c(=O)nc-1n2CCOCC(C)(C)C,82% (inactive)
17,CCN1C(=S)N(CC)C2C1NN=C1SC(c3ccccc3)=CC(=O)N12 (stereo not given),86.9% (inactive)
18,Oc1ccc(CSc2nnc(-c3ccccc3)o2)c2cccnc12,7.7% (active)
19,NC(N)=Nc1ccc(Nc2cccc(Nc3ccc(Cl)c(C(F)(F)F)c3)c2)cn1,-40.5% (active)
20,COc1cc(Nc2c(C#N)cnn3cc(-c4cnn(CC(C)(C)O)c4)cc23)ccc1Cl,47.8% (inactive)

row,SMILES,growth
1,COc1ccc(S(=O)(=O)n2cc(C=O)c3ccccc32)c(OC)c1,4.32% (active)
2,CC(C)c1nn(-c2ccccc2)c(N2CCCCC2)c1/C=N/NC(N)=S,98.4% (inactive)
3,Clc1ccc(Cc2nnc3sc(-c4cccnc4)nn23)cc1,97.2% (inactive)
4,NNc1nnc2nc(Nc3ccccc3)nc(Nc3ccc(S(N)(=O)=O)cc3)n12,108% (inactive)
5,CN(C)CCn1c2ccc(N)cc2c2nc3ccccc3nc21,12% (inactive)
6,Cc1ncn(-c2ccc(/C=N/Nc3ccnc4cc(Cl)ccc34)cc2)c1C,-40.4% (active)
7,CCc1ccc(NC(=O)N[C@@H](Cc2cc(F)cc(F)c2)C(=O)N[C@@H]2C(=O)N3CCC[C@H]3C(=O)N3CCO[C@H](C)[C@H]3C(=O)N[C@@H](CO)C(=O)N3C[C@H](C)C[C@H]3C(=O)O[C@H]2C)c(F)c1,15.4% (inactive)
8,Cc1ccc(-c2nc(SCC(=O)c3ccccc3)nc(Nc3ccc(S(N)(=O)=O)cc3)c2C#N)cc1,95.9% (inactive)
9,CCOC(=O)c1c(Nc2ccccc2)nn2c(-c3ccco3)c(C#N)cnc12,110% (inactive)
10,O=C(/C=C/c1cn(-c2ccccc2)nc1-c1ccc(Cl)cc1)c1cc2ccccc2oc1=O,85.6% (inactive)
11,Nc1nc(N)c2c(n1)NC(c1ccc(Cl)cc1)CC(c1ccc(Nc3nc(NCCO)nc(Nc4ccc(Cl)cc4)n3)cc1)=N2 (stereo not given),9.81% (active)
12,COc1ccc(-c2cc(-c3cccc4ccccc34)n3c(n2)nc2ccccc23)cc1OC,-7.71% (active)
13,O=S(=O)(Nc1ccc(I)c(Cl)c1)c1ccc(-c2cnc(C3CC3)o2)cc1,-1.6% (active)
14,CCN(CC)S(=O)(=O)c1ccc(-c2nc(C(Cl)Cl)nc3cc(C)nn23)cc1,-9.17% (active)
15,CN1CCN(c2ccc(Nc3nc(NCCNS(=O)(=O)c4ccc(Cl)cc4)c4sccc4n3)cc2)CC1,80.1% (inactive)
16,Cc1ccc2c(n1)C(=O)C(Cl)=C(Nc1cccc(C)c1C)C2=O,-23.2% (active)
17,Cc1ccc(C(=O)Nc2ccc(CNCCN3CCOCC3)c(C(F)(F)F)c2)cc1C#Cc1cnc2cccnn12,-21.3% (active)
18,Cc1ccc2sc3c(c2c1)OC(N)=C(C#N)C3c1cccc(F)c1 (stereo not given),-0.493% (active)
19,O=C1c2c(c3c4cc(Br)ccc4[nH]c3c3ccc4ccccc4c23)C(=O)N1CCN1CCCCC1,1.48% (active)
20,CC(C)C[C@H]1C(=O)O[C@H](C(C)C)C(=O)N(C)[C@@H](C(C)C)C(=O)O[C@H](C(C)C)C(=O)N(C)[C@@H](C(C)C)C(=O)O[C@H](C(C)C)C(=O)N1C,-51.3% (active)
